Experimental data reported in the supplement of paper PMC10127200.
Counter-ions that a name gives are not always drawn.

Tests used:
Test in all cases: Euclidean distance of Cell Painting phenotypic profile (signed KS, 77 features) to DMSO centroid (dimensionless distance); 5 or 10 uM (library dependent); higher = stronger phenotypic change vs DMSO (phenoactivity)
Details in all cases: 48 h
786-O = system: 786-O
How it was run: (§1)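 Phenoactivity is defined as the Euclidean distance from a compound profile to the median vehicle profile. Each profile comprised 77 Harmony features, scored as signed Kolmogorov-Smirnov statistics versus same-plate vehicle wells, then plate-position corrected, correlation-weighted and replicate-averaged at the top dose. Five cancer lines and one healthy fibroblast line were exposed to library compounds for 48 h at 10 or 5 uM (0.1% DMSO final).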

A549 = system: A549
How it was run: as §1

DU145 = system: DU145
How it was run: as §1

FB = system: FB
How it was run: as §1

HEPG2 = system: HEPG2
How it was run: as §1

OVCAR4 = system: OVCAR4
How it was run: as §1

Structure (SMILES) | Euclidean distance (786-O) | Euclidean distance (A549) | Euclidean distance (DU145) | Euclidean distance (FB) | Euclidean distance (HEPG2) | Euclidean distance (OVCAR4)
CC[C@H]1OC(=O)[C@H](C)[C@@H](O[C@H]2C[C@@](C)(OC)[C@@H](O)[C@H](C)O2)[C@H](C)[C@@H](O[C@@H]2O[C@H](C)C[C@H](N(C)C)[C@H]2O)[C@](C)(O)C[C@@H](C)[C@@H]2N[C@@H](COCCOC)O[C@H]([C@H]2C)[C@]1(C)O [Dirithromycin] | 0.963 | 1.37 | 0.758 | 1.06 | 1.27 | 1.41
COc1ccc(C[C@@H]2c3cc(OC)c(OC)cc3CC[N@+]2(C)CCC(=O)OCCCCCOC(=O)CC[N@@+]2(C)CCc3cc(OC)c(OC)cc3[C@H]2Cc2ccc(OC)c(OC)c2)cc1OC [Cisatracurium Besylate] | 1.42 | 0.822 | 0.815 | 1.11 | 1.11 | 1.35
CNCCc1ccccn1 [Betahistine 2HCl] | 1.56 | 0.851 | 1.21 | 0.822 | 0.61 | 1.03
C=C1C(=O)O[C@H]2[C@H]1CC/C(C)=C/CC[C@@]1(C)O[C@@H]21 [(-)-Parthenolide] | 3.29 | 1.26 | 3.27 | 2.7 | 1.55 | 1.16
C[C@]12CCC(=O)C=C1[C@@H]1C[C@@H]1[C@H]1[C@@H]3[C@@H]4C[C@@H]4[C@@]4(CCC(=O)O4)[C@@]3(C)CC[C@@H]12 [Drospirenone] | 0.972 | 0.987 | 0.866 | 0.787 | 0.612 | 0.995
NC(=O)c1cnc2[nH]ccc2c1N[C@@H]1[C@@H]2CC3C[C@H]1C[C@@](O)(C3)C2 | 2.3 | 2 | 1.41 | 3.39 | 1.42 | 2.08
CN1CCN(c2ccc(C(=O)Nc3n[nH]c4ccc(Cc5cc(F)cc(F)c5)cc34)c(NC3CCOCC3)c2)CC1 [Entrectinib (RXDX-101)] | 5.06 | 3.73 | 4.31 | 5.6 | 5.43 | 4.97
CCN(CC)CCOc1ccc2c(c1)C(=O)c1cc(OCCN(CC)CC)ccc1-2 [Tilorone dihydrochloride] | 2.8 | 3.87 | 2.37 | 5.04 | 4.45 | 3.1
Cc1cc2c(F)c(Oc3ncnn4cc(OC[C@@H](C)OC(=O)[C@H](C)N)c(C)c34)ccc2[nH]1 | 2.11 | 1.25 | 1.14 | 1.57 | 0.818 | 1.35
CC(=O)O[C@@H]1CC[C@@]2(C)[C@@H](CC[C@]3(C)[C@@H]2C(=O)C=C2[C@@H]4[C@@H](C)[C@H](C)CC[C@]4(C)CC[C@]23C)[C@@]1(C)C(=O)O | 0.752 | 0.999 | 1.02 | 0.939 | 0.732 | 0.773
C=CC(=O)N1C[C@H](Nc2ncnc3[nH]ccc23)CC[C@@H]1C | 1.27 | 0.386 | 1.09 | 0.936 | 0.582 | 0.786
Cc1ccc(-n2sc(=O)n(Cc3ccc(F)cc3)c2=O)cc1 | 1.53 | 0.968 | 0.775 | 1.84 | 0.924 | 1.14
CN[C@@H]1[C@H](O[C@H]2[C@H](O[C@H]3[C@H](O)[C@@H](O)[C@H](NC(=N)N)[C@@H](O)[C@@H]3NC(=N)N)O[C@@H](C)[C@]2(O)CO)O[C@@H](CO)[C@H](O)[C@H]1O [Dihydrostreptomycin sulfate] | 0.936 | 1.12 | 0.563 | 1.25 | 0.549 | 1.33
Nc1ccn([C@@H]2O[C@H](CO)[C@@H](O)[C@@H]2O)c(=O)n1 [Cytarabine] | 3.08 | 2.79 | 2.54 | 3.39 | 2.79 | 3.15
CC(=O)OCC(=O)[C@@]1(O)CC[C@H]2[C@@H]3CCC4=CC(=O)CC[C@]4(C)[C@H]3[C@@H](O)C[C@@]21C [Hydrocortisone acetate] | 1.17 | 2.28 | 1.4 | 1.96 | 1.05 | 1.41
C[C@]12CC[C@@H]3c4ccc(OC(=O)c5ccccc5)cc4CC[C@H]3[C@@H]1CC[C@@H]2O [Estradiol Benzoate] | 0.619 | 0.854 | 0.933 | 1.35 | 0.557 | 1.01
c1cnc(NCc2ccc(CNc3ncccn3)cc2)nc1 | 1.17 | 0.784 | 0.977 | 0.642 | 0.488 | 1.22
Cc1cccc(Nc2nc(-c3ccncc3)cs2)c1 | 3.35 | 3.77 | 4.06 | 3.02 | 1.11 | 1.73
CN(Cc1cnc2nc(N)nc(N)c2n1)c1ccc(C(=O)N[C@@H](CCC(=O)O)C(=O)O)cc1 [Methotrexate] | 1.77 | 3.08 | 1.05 | 0.72 | 1.55 | 2.57
Cc1cccc(Nc2cc(Cl)nc(SCC(=O)O)n2)c1C | 1.08 | 0.839 | 0.785 | 0.914 | 0.873 | 0.647
Cc1cc(-c2ccc(CC(=O)Nc3ccc(-c4cccnc4)cc3)cc2)ccn1 | 1.31 | 1.03 | 0.823 | 1.02 | 0.787 | 1.36
CCc1cccc(CC)c1NC(=O)N1Cc2[nH]nc(NC(=O)c3ccc(N4CCN(C)CC4)cc3)c2C1 | 2.54 | 2.75 | 2.46 | 3.44 | 2.47 | 2.78
CCOC(=O)N1c2ccc(C(F)(F)F)cc2[C@@H](N(Cc2cc(C(F)(F)F)cc(C(F)(F)F)c2)C(=O)OC)C[C@H]1CC [Torcetrapib] | 1.3 | 0.836 | 1.01 | 0.99 | 0.467 | 1.29

Structure (SMILES) | Euclidean distance (786-O) | Euclidean distance (A549) | Euclidean distance (DU145) | Euclidean distance (FB) | Euclidean distance (HEPG2) | Euclidean distance (OVCAR4)
O=C(CCCCCCC(=O)NO)NO [Suberohydroxamic acid] | 1.22 | 1.22 | 1.18 | 2.06 | 1.84 | 1.28
CCC[S+]([O-])c1ccc2[nH]c(NC(=O)OC)nc2c1 (stereo not given) [Albendazole Oxide] | 1.29 | 1.23 | 0.768 | 0.918 | 0.943 | 1.26
Cc1ncc([N+](=O)[O-])n1CCOC(=O)c1ccccc1 [Metronidazole Benzoate] | 0.984 | 1.41 | 0.885 | 1.58 | 0.486 | 0.922
CC1(C)CCC[C@]2(C)[C@H]3CC(=O)O[C@]3(C)CC[C@@H]12 [Sclareolide] | 1.98 | 1.52 | 1.35 | 0.844 | 1.58 | 1.36
CC(C)N1CCN(c2ccc(Nc3ncc4cc5n(c4n3)C3(CCCCC3)CNC5=O)nc2)CC1 | 3.19 | 1.63 | 2.41 | 3.71 | 2.1 | 2.34
Cc1cn(-c2cc(NC(=O)c3ccc(C)c(Nc4nccc(-c5cccnc5)n4)c3)cc(C(F)(F)F)c2)cn1 [Nilotinib (AMN-107)] | 2.33 | 3.94 | 3.46 | 2.13 | 1.09 | 1.8
Oc1ccc2c(c1)CC[C@H](c1ccccc1)[C@@H]2c1ccc(OCCN2CCCC2)cc1 [Lasofoxifene Tartrate] | 2.93 | 2.42 | 3.01 | 2.8 | 4.32 | 2.5
C[C@H](Cn1cnc2c(N)ncnc21)OCP(=O)(O)O [Tenofovir] | 1.59 | 1.45 | 0.705 | 0.924 | 1.26 | 1.07
CCCSc1nc(N[C@@H]2C[C@H]2c2ccc(F)c(F)c2)c2nnn([C@@H]3C[C@H](OCCO)[C@@H](O)[C@H]3O)c2n1 [Ticagrelor] | 0.66 | 1.41 | 1.07 | 0.885 | 0.977 | 1.37
O=C(/C=C/c1ccc(O)c(O)c1)OCCc1ccccc1 [Caffeic Acid Phenethyl Ester] | 1.43 | 2.31 | 1.1 | 1.78 | 1.71 | 1.18
CCOC(=O)[C@H]1O[C@@H]1C(=O)N[C@@H](CC(C)C)C(=O)NCCC(C)C [Aloxistatin] | 0.731 | 2.18 | 1.26 | 1.17 | 0.539 | 0.987
NC[C@H]1O[C@H](O[C@H]2[C@H](O)[C@@H](O[C@H]3O[C@H](CO)[C@@H](O)[C@H](N)[C@H]3O)[C@H](N)C[C@@H]2N)[C@H](O)[C@@H](O)[C@@H]1O [Kanamycin sulfate] | 1.57 | 0.801 | 1.16 | 0.974 | 2.18 | 1.35
COc1ccccc1OCC(O)CN1CCN(CC(=O)Nc2c(C)cccc2C)CC1 (stereo not given) [Ranolazine] | 1.2 | 0.699 | 0.507 | 0.669 | 1.08 | 1.09
CN1CCc2cc3c(cc2C(=O)Cc2ccc4c(c2C1)OCO4)OCO3 [Protopine] | 0.844 | 1.36 | 0.606 | 0.616 | 1.3 | 1.68
O=S(=O)(O)CCSSCCS(=O)(=O)O [Dimesna] | 0.983 | 1.01 | 1.18 | 1.16 | 0.803 | 1.13
N=C(N)N/N=C/c1c(Cl)cccc1Cl [Guanabenz Acetate] | 1.25 | 1.29 | 1.12 | 0.609 | 0.842 | 1.77
COc1ccc(CNC(=O)Nc2ncc([N+](=O)[O-])s2)cc1 | 0.769 | 1.95 | 0.841 | 0.936 | 1.02 | 0.694
O=C(N[C@H](CO)[C@H](O)c1ccc([N+](=O)[O-])cc1)C(Cl)Cl [Chloramphenicol] | 1.22 | 1 | 1.35 | 0.994 | 0.584 | 1.3
Cc1cccc(-c2nn3c(c2-c2ccnc4ccc(C(N)=O)cc24)CCC3)n1 | 1.39 | 1.06 | 0.926 | 1.47 | 1.04 | 1.18
COc1cc2c(cc1OC)CC(=O)N(CCCN(C)C[C@H]1Cc3cc(OC)c(OC)cc31)CC2 [Ivabradine HCl] | 1.05 | 1.49 | 1.14 | 0.867 | 2.1 | 0.925
CC(C)NCC(O)c1ccc(NS(C)(=O)=O)cc1 (stereo not given) [Sotalol] | 1.21 | 0.865 | 0.768 | 0.911 | 0.602 | 1.02
Cc1c(CN2CCN(C(=O)[C@H](C)O)CC2)sc2c(N3CCOCC3)nc(-c3cnc(N)nc3)nc12 | 4.15 | 2.91 | 1.8 | 4.11 | 3.04 | 3.09
